# Source: PubChem BioAssay (EPA / NIEHS)
# “And” between values parts separate entries of the source, which are not always exact repeats. Equal entries are not always repeated. The source holds several records for some structures; these can differ, active in one and inactive in another. The source made the active and inactive calls. How the source made its calls: active means hit-call score of the fitted dose curve at least 0.9, where 1 is the maximum; inactive means score below 0.9.
# Assay: TAMU_PeakParms_SingleDonor1434_Chronotropy: Texas A&M University (TAMU) 1.5-hr Human Induced Pluripotent Stem Cell (iPSC)-derived Cardiomyocytes Calcium (Ca+2) Flux Assay for Cardiotoxicity: Chronotropy (changes in peak frequency) (AID 2284217)
# Details: actives raise or lower the signal
# Procedure, shortened: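 Beat frequency of single-donor iPSC cardiomyocytes was recorded through a calcium-sensitive dye 1.5 hours after exposure to four concentrations up to 100 uM. An EC05 point of departure was derived.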
Compound,outcome,AC50
O=P(Oc1ccccc1)(Oc1ccccc1)Oc1ccccc1,inactive,
CCCCC(CC)COP(=O)(Oc1ccccc1)Oc1ccccc1 (stereo unspecified),inactive,
c1cc2c3c(cccc3c1)CC2,,32.2 µM (active)
CC(C)(C)c1ccccc1OP(=O)(Oc1ccccc1)Oc1ccccc1,,32 µM (active)
CCC1(c2ccccc2)C(=O)N=C(O)NC1=O (stereo unspecified),,29.7 µM (active)

# Assay: CCTE_Mundy_HCI_Cortical_Synap_Neur_Matur_SynapseCount: CCTE's Synaptogenesis and Neurite Maturation Assay in rat cortical cells for Synapse Count, Mundy Lab (AID 2284218)
# Details: not given
# Procedure, shortened: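 Rat primary cortical cells in 96-well plates received AraC at DIV 5 and were dosed with chemicals at DIV 7 with media change, through DIV 12 (288.33 h). Synapses per neuron counted by high-content imaging of MAP2/synaptophysin/Hoechst staining, versus DMSO baseline.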
Compound,outcome,AC50
CCCCC(CC)COP(=O)(Oc1ccccc1)Oc1ccccc1 (stereo unspecified),inactive,
O=C(O)C(F)(OC(F)(F)C(F)(F)C(F)(F)F)C(F)(F)F (stereo unspecified),inactive,
O=P1(N(CCCl)CCCl)NCCCO1 (stereo unspecified),inactive,
CC(C)(C)c1ccccc1OP(=O)(Oc1ccccc1)Oc1ccccc1,,2.69 µM (active)
CO/N=C(/C(=O)OC)c1ccccc1COc1ccccc1C,,3.28 µM (active)
CCC1(c2ccccc2)C(=O)N=C(O)NC1=O (stereo unspecified),inactive,
CCOP(=S)(OCC)SCSCC,,50 µM (active) and 67.7 µM (active)
CCOc1ccc(C(C)(C)COCc2cccc(Oc3ccccc3)c2)cc1,,15 µM (active)

# Assay: CCTE_Mundy_HCI_Cortical_Synap_Neur_Matur_NeuriteCount: CCTE's Synaptogenesis and Neurite Maturation Assay in rat cortical cells for Neurite Count, Mundy Lab (AID 2284222);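 on outcome: exposure from day 7 to day 12 in vitro with readout at day 12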
# Details: not given
# Procedure, shortened: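 Chemical exposure runs DIV 7–12 in rat cortical cultures, glia suppressed by AraC at DIV 5; measurement is at DIV 12. Imaging-derived neurite counts are fitted against DMSO baseline.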
Compound,outcome,AC50
CCCCC(CC)COP(=O)(Oc1ccccc1)Oc1ccccc1 (stereo unspecified),inactive,
O=C(O)C(F)(OC(F)(F)C(F)(F)C(F)(F)F)C(F)(F)F (stereo unspecified),inactive,
O=P1(N(CCCl)CCCl)NCCCO1 (stereo unspecified),inactive,
CC(C)(C)c1ccccc1OP(=O)(Oc1ccccc1)Oc1ccccc1,inactive,
CO/N=C(/C(=O)OC)c1ccccc1COc1ccccc1C,,5.23 µM (active)
CCC1(c2ccccc2)C(=O)N=C(O)NC1=O (stereo unspecified),inactive,
CCOP(=S)(OCC)SCSCC,inactive,81.1 µM (active)
CCOc1ccc(C(C)(C)COCc2cccc(Oc3ccccc3)c2)cc1,inactive,

# Assay: CCTE_Mundy_HCI_Cortical_Synap_Neur_Matur_CellBodySpotCount: CCTE's Synaptogenesis and Neurite Maturation Assay in rat cortical cells for Cell Body Spot Count, Mundy Lab (AID 2284223)
# Details: not given
# Procedure, shortened: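 High-content imaging counts synaptophysin puncta on neuronal cell bodies per neuron after MAP2/synaptophysin immunostaining. Rat primary cortical cells, glia arrested with AraC at DIV 5, were exposed DIV 7–12; signal decrease measured against DMSO.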
Compound,outcome,AC50
CCCCC(CC)COP(=O)(Oc1ccccc1)Oc1ccccc1 (stereo unspecified),inactive,
O=C(O)C(F)(OC(F)(F)C(F)(F)C(F)(F)F)C(F)(F)F (stereo unspecified),inactive,
O=P1(N(CCCl)CCCl)NCCCO1 (stereo unspecified),inactive,
CC(C)(C)c1ccccc1OP(=O)(Oc1ccccc1)Oc1ccccc1,inactive,
CO/N=C(/C(=O)OC)c1ccccc1COc1ccccc1C,,3.33 µM (active)
CCC1(c2ccccc2)C(=O)N=C(O)NC1=O (stereo unspecified),inactive,
CCOP(=S)(OCC)SCSCC,inactive,77.6 µM (active)
CCOc1ccc(C(C)(C)COCc2cccc(Oc3ccccc3)c2)cc1,inactive,
